Screen size: about 48,000 compounds; about 13,000 (27%) showed an effect of 50% or more. Some of the results follow.
Test system: Wolbachia pipientis
Assay: Anti-Wolbachia Cell-Based Screen
Type: functional
Set-up: scale not given: in the data most compounds retested in dose-response had high values
Conditions: 5 µM

| SMILES | Percent Effect [%] |
| --- | --- |
| CS(=O)(=O)NCc1cc(=O)n2c(n1)CN(CC1CC1)CCC2.O=C(O)C(F)(F)F | 110.4 |
| CCS(=O)(=O)N1C[C@@H](Oc2ccccn2)[C@H]2OCCC[C@H]21.O=C(O)C(F)(F)F | -45.01 |
| CCOCc1cncc2c1CCN(C(=O)c1cscn1)C2.O=C(O)C(F)(F)F | 95.41 |
| CN(C)CC1(O)CCN(S(=O)(=O)c2ccc(Cl)cc2)C1 (stereo not drawn) | 106.4 |
| COc1ccccc1CN1CCc2c(nc(-c3ccccn3)[nH]c2=O)C1 | 118.7 |
| CNC(=O)C1CCCCN1C(=O)c1n[nH]c(=O)c2ccccc12 (stereo not drawn) | 98.92 |
| OC1(CNCCSc2ccccn2)CNCCOC1 (stereo not drawn) | -26.11 |
| CC(C)NC(=O)[C@@H]1CCO[C@@H]2CCN(c3ncccn3)C[C@@H]21.O=C(O)C(F)(F)F | -3.581 |
| CN(Cc1ccncc1)C(=O)[C@H]1CSCN1C(=O)OC(C)(C)C | 103.4 |
| CN(Cc1ccc(CCC(C)(C)O)cc1)Cc1cccnc1 | -22.62 |
| CCN1CCN(c2ccc(NC(C)c3nc(C(C)C)no3)c(C)c2)CC1 (stereo not drawn) | 117.8 |
| CCCN1CCC(NN2CCN(C)CC2)CC1 | 6.891 |
| COCCNc1ccccc1CNC(=O)NCc1ccc(C)s1 | -4.597 |
| NC(=O)C1(Cc2ccc(-c3ccccc3)cc2)CCCNC1 (stereo not drawn) | 155.7 |
| CN(C)C(=O)c1cnn2c1OCCC2 | 85.82 |
| Cc1n[nH]c(C)c1CCNC(=O)C1CCCN(CC(N)=O)C1 (stereo not drawn) | -16.53 |
| O=C(c1ccno1)N1CCC2(CC(=O)N(c3ccc4c(c3)OCO4)C2)C1 (stereo not drawn) | -9.598 |
| COc1ccnc(NC2CCN(CC(=O)Nc3ccccc3)CC2)n1 | -1.982 |
| CN1CCC(NC(=O)Nc2ccc(Br)c(F)c2)C1=O (stereo not drawn) | 3.385 |
| Cc1nccn1-c1cccc(C2CCCN2S(=O)(=O)c2cn(C)cn2)n1 (stereo not drawn) | -2.327 |
| O=C(O)c1cc(S(=O)(=O)N2CCOc3ccccc32)ccc1F | 8.076 |
| COc1ccc(OCc2cc(C(=O)N3CCSCC3)n[nH]2)c(Cl)c1 | -44.95 |
| CC(=O)Nc1cc(F)c(S(=O)(=O)N(C)CC2CCC2)c(F)c1 | 32.27 |
| CCC(O)(CNCc1cc[nH]n1)c1ccc(Br)cc1 (stereo not drawn) | 7.461 |
| FC(F)(F)Cn1nnnc1SCCN1CCCCC1 | -6.458 |
| CSc1nc(C2CC2)nc(C)c1C(=O)NCc1ncc(C)o1 | 6.945 |
| Cc1ccsc1CNc1cc(N2CCCC2CO)ncn1 (stereo not drawn) | 12.33 |

| SMILES | Percent Effect [%] |
| --- | --- |
| CN1[C@H](CN2CCCC2)C[C@@H]2CN(C(=O)Cc3ccsc3)CC[C@@H]21.O=C(O)C(F)(F)F.O=C(O)C(F)(F)F | 88.77 |
| COC(=O)C(c1cc(F)ccc1F)N(C)C(=O)c1cccnc1O (stereo not drawn) | 1.784 |
| Cn1ncc2c1NC(=O)CC2c1ccc(O)cc1 (stereo not drawn) | 38.62 |
| O=C(C1CC1)N1C[C@H]2CCCN(S(=O)(=O)c3cccc(F)c3)[C@H]2C1 | 149 |
| O=C(CC1CCc2ccccc21)NC1(C(=O)O)CCCC1 (stereo not drawn) | 9.016 |
| OCCOc1cc(F)ccc1NCc1nc(-c2ccoc2)no1 | -6.724 |
| Cc1nnc2n1CCN(Cc1ncc(-c3ccc(Cl)cc3)o1)C2 | -13.18 |
| Cc1cnn(C2CN(CC(=O)N(C)Cc3ccc(C)o3)C2)c1 | -130.6 |
| O=C(C1CCC1)N1CCCC1c1nnc2n1CCCCC2 (stereo not drawn) | -4.579 |
| CCc1nc(NS(=O)(=O)c2cc(C)cc(F)c2)no1 | -9.734 |
| O=C(C1CSc2ccccc2O1)N1CCN(CCO)CC1 (stereo not drawn) | -0.8425 |
| CN1CCS(=O)(=O)[C@@H]2CCN(C(=O)c3ccccc3)CC[C@@H]21.O=C(O)C(F)(F)F | -7.841 |
| O=C(C1CCCO1)N1CCCC2(CCN(c3cccnc3)CC2)C1.O=C(O)C(F)(F)F (stereo not drawn) | 111.1 |
| CCCn1nc2c(cc1=O)CN(Cc1cc(C)on1)CC2 | -1.057 |
| Cc1cc(C2CCCN2C(=O)CN(C)Cc2ccccc2)no1 (stereo not drawn) | -3.366 |
| CC(C)(C)c1nnc(CN2CCCC2c2noc(C3CC3)n2)o1 (stereo not drawn) | 9.354 |
| COc1cccc(NC(=O)Cc2c(C)nc3c(c2C)c(=O)[nH]n3C)c1 | 0.5633 |
| CN(C)[C@H]1CCCCN(C(=O)CCc2csc(N)n2)C1 | -1.322 |
| CCCc1nc(CNC(=O)Cc2cc(C)no2)cs1 | -3.893 |
| COc1ccc(-c2nc(CNC(C)Cn3cccn3)cs2)cc1 (stereo not drawn) | 6.683 |
| CO[C@H]1CNC[C@@H]1NC(=O)c1cc(C)nc2c(C)cc(C)cc12 | 0.2692 |
| Cc1cccnc1NC(=O)C1CCN(C(=O)C(C)C)CC1 | -2.993 |
| CC(C)(C)OC(=O)N1CCN(C(=O)c2cnn3c2OCCC3)CC1 | 119.8 |
| O=C(c1ccccc1)N1CCC2(CC1)CC(Oc1ccccc1)CO2 (stereo not drawn) | 2.639 |
| CC(=O)N1CC2(CCN(C(=O)c3ccc4c(c3)OCCO4)CC2)C1 | -3.523 |
| COc1ccc(OC)c(CCNC(=O)CCC2CCCO2)c1 (stereo not drawn) | 18.05 |

From ChEMBL document CHEMBL3988442, “University of Dundee, Small-Polar-MMV Screening Library” (2021)
